# From the supplement of paper PMC8728848
# This is one part of a sample in which the strongest signals are shown more often than they occur.
# B1: Epa3 (Candida glabrata), Q6VBI8_CANGB (protein)
# chain: MGSSHHHHHHSSGLVPRGSHMNDLGFSLFEKRELSSQNPFGYPIGCSPQDVAIIPGLTMELYSYPIVSGTPPNCYDASYVDPEYPRTGYLKRKMVGKSTGVTGNLNYKYSVEKACMVKYGNLPAGYNYNEPLTVSNFTMILYGYFKAQTTGLHTFFVNADDLLYINFGAGNAFDCCKREDSKTKLGEYVAYDIWHVDSSKNKVSLFLEKDLYYPIRMFFNNIGKDSSLDLSFSVNGATDQISDFSGYLYSVPDQPDTCPAHIGYDTTCR
# Columns and labels:
# Assay in all cases: glycan array binding signal (z-score within array); higher = stronger binding
# Settings in all cases: glycan notation: IUPAC condensed, linker removed
# [1] = target: Fuc(a1-2)Gal(b1-4)GlcNAc(b1-3)Gal(b1-4)GlcNAc
# Method in brief: (§1)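 Glycan array data were curated from 3228 arrays in the Consortium for Functional Glycomics database and kept only where the protein sequence was available. Glycan names were converted to IUPAC-condensed notation, and columns mapping to the same glycan were averaged. The binding signal is a within-array Z-score, averaged across arrays of the same protein sequence at different concentrations or buffers and across linkers. Negative Z-scores can be read as non-binding.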
# [2] = target: Fuc(a1-2)Gal(b1-4)GlcNAc(b1-3)Gal(b1-4)GlcNAc(b1-2)Man(a1-3)[Fuc(a1-2)Gal(b1-4)GlcNAc(b1-3)Gal(b1-4)GlcNAc(b1-2)Man(a1-6)]Man(b1-4)GlcNAc(b1-4)GlcNAc
# Method in brief: as §1
# [3] = target: Fuc(a1-2)Gal(b1-4)[Fuc(a1-3)]GlcNAc
# Method in brief: as §1
# [4] = target: Fuc(a1-2)Gal(b1-4)[Fuc(a1-3)]GlcNAc(b1-2)Man(a1-3)[Fuc(a1-2)Gal(b1-4)[Fuc(a1-3)]GlcNAc(b1-2)Man(a1-6)]Man(b1-4)GlcNAc(b1-4)[Fuc(a1-6)]GlcNAc
# Method in brief: as §1
# [5] = target: Fuc(a1-2)Gal(b1-4)[Fuc(a1-3)]GlcNAc(b1-2)[Fuc(a1-2)Gal(b1-4)[Fuc(a1-3)]GlcNAc(b1-4)]Man(a1-3)[Fuc(a1-2)Gal(b1-4)[Fuc(a1-3)]GlcNAc(b1-2)Man(a1-6)]Man(b1-4)GlcNAc(b1-4)GlcNAc
# Method in brief: as §1
# [6] = target: Fuc(a1-2)Gal(b1-4)[Fuc(a1-3)]GlcNAc(b1-3)GalNAc
# Method in brief: as §1
# [7] = target: Fuc(a1-2)Gal(b1-4)[Fuc(a1-3)]GlcNAc(b1-3)[Neu5Ac(a2-6)Gal(b1-4)GlcNAc(b1-6)]Gal(b1-4)Glc
# Method in brief: as §1
# [8] = target: Fuc(a1-2)Gal6S(b1-4)Glc6S
# Method in brief: as §1
# [9] = target: Fuc(a1-2)[Gal(a1-3)]Gal(b1-4)GlcNAc(b1-2)Man(a1-3)[Fuc(a1-2)[Gal(a1-3)]Gal(b1-4)GlcNAc(b1-2)Man(a1-6)]Man(b1-4)GlcNAc(b1-4)GlcNAc
# Method in brief: as §1
# [10] = target: Fuc(a1-2)[Gal(a1-3)]Gal(b1-4)[Fuc(a1-3)]GlcNAc(b1-3)GalNAc
# Method in brief: as §1
# [11] = target: Fuc(a1-2)[GalNAc(a1-3)]Gal(b1-3)GlcNAc
# Method in brief: as §1
# [12] = target: Fuc(a1-2)[GalNAc(a1-3)]Gal(b1-3)GlcNAc(b1-2)Man(a1-3)[Fuc(a1-2)[GalNAc(a1-3)]Gal(b1-3)GlcNAc(b1-2)Man(a1-6)]Man(b1-4)GlcNAc(b1-4)[Fuc(a1-6)]GlcNAc
# Method in brief: as §1
# [13] = target: Fuc(a1-2)[GalNAc(a1-3)]Gal(b1-4)GlcNAc(b1-3)Gal(b1-4)GlcNAc
# Method in brief: as §1
# [14] = target: Fuc(a1-2)[GalNAc(a1-3)]Gal(b1-4)[Fuc(a1-3)]GlcNAc(b1-3)GalNAc
# Method in brief: as §1
# [15] = target: Fuc(a1-3)[GalNAc(b1-4)]GlcNAc
# Method in brief: as §1
# [16] = target: Gal(a1-3)Gal(b1-3)[Fuc(a1-4)]GlcNAc(b1-2)Man(a1-3)[Gal(a1-3)Gal(b1-3)[Fuc(a1-4)]GlcNAc(b1-2)Man(a1-6)]Man(b1-4)GlcNAc(b1-4)GlcNAc
# Method in brief: as §1
# Gal(b1-3)Gal(b1-4)GlcNAc = target: Gal(b1-3)Gal(b1-4)GlcNAc
# Method in brief: as §1
# Gal(b1-3)GalNAc = target: Gal(b1-3)GalNAc
# Method in brief: as §1
# [17] = target: Gal(b1-3)GalNAc(a1-3)[Fuc(a1-2)]Gal(b1-4)Glc
# Method in brief: as §1
# [18] = target: Gal(b1-3)GalNAc(a1-3)[Fuc(a1-2)]Gal(b1-4)GlcNAc
# Method in brief: as §1
# Gal(b1-3)GalNAc(b1-3)Gal = target: Gal(b1-3)GalNAc(b1-3)Gal
# Method in brief: as §1
# [19] = target: Gal(b1-3)GalNAc(b1-3)Gal(a1-4)Gal(b1-4)Glc
# Method in brief: as §1
# [20] = target: Gal(b1-3)GalNAc(b1-4)Gal(b1-4)Glc
# Method in brief: as §1
# [21] = target: Gal(b1-3)GalNAc(b1-4)[Neu5Ac(a2-3)]Gal(b1-4)Glc
# Method in brief: as §1
# Gal(b1-3)GlcNAc = target: Gal(b1-3)GlcNAc
# Method in brief: as §1
# [22] = target: Gal(b1-3)[Fuc(a1-4)]GlcNAc
# Method in brief: as §1
# [23] = target: Gal(b1-3)[Neu5Ac(a2-6)]GalNAc
# Method in brief: as §1
# [24] = target: Gal(b1-3)[Neu5Ac(b2-6)]GalNAc
# Method in brief: as §1
# [25] = target: Gal(b1-4)GalNAc(b1-3)[Fuc(a1-2)]Gal(b1-4)GlcNAc
# Method in brief: as §1
# [26] = target: Gal(b1-4)GlcNAc(b1-2)[Gal(b1-4)GlcNAc(b1-6)]Man(a1-6)[Gal(b1-4)GlcNAc(b1-2)Man(a1-3)]Man(b1-4)GlcNAc(b1-4)[Fuc(a1-6)]GlcNAc
# Method in brief: as §1
# [27] = target: Gal(b1-4)GlcNAc(b1-3)Gal(b1-4)GlcNAc(b1-2)[Gal(b1-4)GlcNAc(b1-3)Gal(b1-4)GlcNAc(b1-6)]Man(a1-6)[Gal(b1-4)GlcNAc(b1-3)Gal(b1-4)GlcNAc(b1-2)Man(a1-3)]Man(b1-4)GlcNAc(b1-4)[Fuc(a1-6)]GlcNAc
# Method in brief: as §1
# GalNAc(b1-3)GlcNAc = target: GalNAc(b1-3)GlcNAc
# Method in brief: as §1
# GalNAc3S(b1-4)GlcNAc = target: GalNAc3S(b1-4)GlcNAc
# Method in brief: as §1
# Glc(b1-4)Glc = target: Glc(b1-4)Glc
# Method in brief: as §1
# [28] = target: GlcNAc(a1-3)Gal(b1-4)GlcNAc
# Method in brief: as §1
# [29] = target: GlcNAc(b1-2)[GlcNAc(b1-4)]Man(a1-3)[GlcNAc(b1-4)][GlcNAc(b1-2)[GlcNAc(b1-6)]Man(a1-6)]Man(b1-4)GlcNAc(b1-4)[Fuc(a1-6)]GlcNAc
# Method in brief: as §1
# [30] = target: GlcNAc(b1-3)Gal(b1-4)GlcNAc(b1-3)Gal(b1-4)GlcNAc(b1-2)Man(a1-3)[GlcNAc(b1-3)Gal(b1-4)GlcNAc(b1-3)Gal(b1-4)GlcNAc(b1-2)Man(a1-6)]Man(b1-4)GlcNAc(b1-4)[Fuc(a1-6)]GlcNAc
# Method in brief: as §1
# [31] = target: GlcNAc(b1-3)[GlcNAc(b1-6)]GalNAc
# Method in brief: as §1
# Kdn(a2-6)Gal(b1-4)GlcNAc = target: Kdn(a2-6)Gal(b1-4)GlcNAc
# Method in brief: as §1
# [32] = target: Man(a1-2)Man(a1-3)[Man(a1-6)]Man(a1-6)[Man(a1-2)Man(a1-3)]Man(b1-4)GlcNAc(b1-4)GlcNAc
# Method in brief: as §1
# [33] = target: Man(a1-3)[Man(a1-6)]Man(a1-6)[Man(a1-3)]Man(b1-4)GlcNAc(b1-4)GlcNAc
# Method in brief: as §1
# [34] = target: Neu5Ac(a2-3)Gal(b1-3)GalNAc6S
# Method in brief: as §1
# [35] = target: Neu5Ac(a2-3)Gal(b1-3)GlcNAc(b1-4)Gal(b1-4)Glc
# Method in brief: as §1
# [36] = target: Neu5Ac(a2-3)Gal(b1-3)GlcNAc(b1-6)GalNAc
# Method in brief: as §1
# Neu5Ac(a2-3)Gal(b1-4)Glc = target: Neu5Ac(a2-3)Gal(b1-4)Glc
# Method in brief: as §1
# [37] = target: Neu5Ac(a2-3)Gal(b1-4)GlcNAc(b1-2)[Neu5Ac(a2-3)Gal(b1-4)GlcNAc(b1-4)]Man(a1-3)[GlcNAc(b1-4)][Neu5Ac(a2-3)Gal(b1-4)GlcNAc(b1-4)Man(a1-6)]Man(b1-4)GlcNAc(b1-4)GlcNAc
# Method in brief: as §1
# [38] = target: Neu5Ac(a2-3)Gal(b1-4)GlcNAc(b1-3)Gal
# Method in brief: as §1
# [39] = target: Neu5Ac(a2-3)Gal(b1-4)GlcNAc(b1-3)Gal(b1-4)GlcNAc(b1-3)Gal(b1-4)GlcNAc
# Method in brief: as §1
# Neu5Ac(a2-3)GalNAc = target: Neu5Ac(a2-3)GalNAc
# Method in brief: as §1
# [40] = target: Neu5Ac(a2-6)Gal(b1-4)GlcNAc(b1-2)Man(a1-3)[Gal(b1-4)GlcNAc(b1-2)Man(a1-6)]Man(b1-4)GlcNAc(b1-4)GlcNAc
# Method in brief: as §1
# [41] = target: Neu5Ac(a2-6)GalNAc(b1-4)GlcNAc6S
# Method in brief: as §1
# [42] = target: Neu5Ac(a2-8)Neu5Ac(a2-3)[Gal(b1-3)GalNAc(b1-4)]Gal(b1-4)Glc
# Method in brief: as §1
# [43] = target: Neu5Ac(a2-8)Neu5Ac(a2-8)Neu5Ac
# Method in brief: as §1
# Neu5Gc(a2-6)GalNAc = target: Neu5Gc(a2-6)GalNAc
# Method in brief: as §1
binder,measurement,setting,value
B1,glycan array binding signal (z-score),[1],-0.314
same,glycan array binding signal (z-score),[2],0.01
same,glycan array binding signal (z-score),[3],-0.32
same,glycan array binding signal (z-score),[4],0.042
same,glycan array binding signal (z-score),[5],0.047
same,glycan array binding signal (z-score),[6],0.718
same,glycan array binding signal (z-score),[7],-0.262
same,glycan array binding signal (z-score),[8],0.004
same,glycan array binding signal (z-score),[9],-0.263
same,glycan array binding signal (z-score),[10],0.123
same,glycan array binding signal (z-score),[11],-0.201
same,glycan array binding signal (z-score),[12],-0.205
same,glycan array binding signal (z-score),[13],-0.246
same,glycan array binding signal (z-score),[14],2.94
same,glycan array binding signal (z-score),[15],0.843
same,glycan array binding signal (z-score),[16],-0.23
same,glycan array binding signal (z-score),Gal(b1-3)Gal(b1-4)GlcNAc,3.61
same,glycan array binding signal (z-score),Gal(b1-3)GalNAc,2.99
same,glycan array binding signal (z-score),[17],3.57
same,glycan array binding signal (z-score),[18],3.87
same,glycan array binding signal (z-score),Gal(b1-3)GalNAc(b1-3)Gal,8.62
same,glycan array binding signal (z-score),[19],3.07
same,glycan array binding signal (z-score),[20],17
same,glycan array binding signal (z-score),[21],2.86
same,glycan array binding signal (z-score),Gal(b1-3)GlcNAc,-0.202
same,glycan array binding signal (z-score),[22],-0.142
same,glycan array binding signal (z-score),[23],4.98
same,glycan array binding signal (z-score),[24],0.622
same,glycan array binding signal (z-score),[25],-0.192
same,glycan array binding signal (z-score),[26],-0.134
same,glycan array binding signal (z-score),[27],0.064
same,glycan array binding signal (z-score),GalNAc(b1-3)GlcNAc,-0.122
same,glycan array binding signal (z-score),GalNAc3S(b1-4)GlcNAc,-0.277
same,glycan array binding signal (z-score),Glc(b1-4)Glc,-0.201
same,glycan array binding signal (z-score),[28],-0.2
same,glycan array binding signal (z-score),[29],-0.314
same,glycan array binding signal (z-score),[30],0.201
same,glycan array binding signal (z-score),[31],-0.176
same,glycan array binding signal (z-score),Kdn(a2-6)Gal(b1-4)GlcNAc,-0.334
same,glycan array binding signal (z-score),[32],-0.175
same,glycan array binding signal (z-score),[33],-0.086
same,glycan array binding signal (z-score),[34],-0.264
same,glycan array binding signal (z-score),[35],0.022
same,glycan array binding signal (z-score),[36],-0.336
same,glycan array binding signal (z-score),Neu5Ac(a2-3)Gal(b1-4)Glc,-0.174
same,glycan array binding signal (z-score),[37],-0.312
same,glycan array binding signal (z-score),[38],-0.282
same,glycan array binding signal (z-score),[39],-0.435
same,glycan array binding signal (z-score),Neu5Ac(a2-3)GalNAc,-0.308
same,glycan array binding signal (z-score),[40],-0.331
same,glycan array binding signal (z-score),[41],-0.236
same,glycan array binding signal (z-score),[42],2.2
same,glycan array binding signal (z-score),[43],-0.342
same,glycan array binding signal (z-score),Neu5Gc(a2-6)GalNAc,-0.066
